From PubChem BioAssay AID1224817 (Yan Lab, Georgia Cancer Center, Augusta University, 2016)
Several values for one entry are separate records, joined by “and”; a condition that tells them apart may be missing. Identical values can stand only once. The whole screen tested about 2,000 compounds, of which about 25 (1%) were called active.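 How the source made its calls: active means log2 luciferase ratio at or below -0.5849, meaning signal at two thirds of solvent-only control or lower; inactive means the rest.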 This excerpt belongs to a sample that is enriched for actives.

Assay: inhibitors of EIF4E gene expression, primary screen, cell-based, HT1080, luciferase reporter (AID 1224817);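 further: luciferase reports endogenous eIF4E expression since it is co-expressed from the native EIF4E locus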
Conditions: HT1080 EIF4E-luc2 knock-in reporter, 16 h, at 2.5 µM, stronger effect = lower value

Structure (SMILES) | log2 luciferase activity ratio
O=C(c1ccccc1)C1C(c2ccccc2[N+](=O)[O-])N1C1CCCCC1 (stereo not given) | -0.136 (inactive)
CC(=O)O[C@@H]1[C@@H](O)C2=C3[C@]4(C)[C@@H]1C(C)(C)C(=O)C[C@@H]4[C@]3(O)[C@H](OC(C)=O)[C@@]1(C[C@@H]1C)C2=O | -0.11 (inactive)
O=C(Nc1ccc([As](=O)(O)O)cc1)Nc1cccc(Cl)c1Cl | 0.175 (inactive)
CC1CCC2(O)C3(C)CC4(O)OC2(C1O)C1(O)C3(O)C(OC(=O)c2ccc[nH]2)C(O)(C(C)C)C41C (stereo not given) | -0.662 (active) and 0.224 (inactive)
COC1C(O)C(C)OC(OC2C(Oc3cccc4c(O)c5c(=O)oc6ccc(C)c7c(=O)oc(c34)c5c67)OC(C)C(O)C2O)C1O (stereo not given) | -0.702 (active) and -0.391 (inactive)
C[C@]12CC[C@H]3[C@@H](CCC4=CC(=O)CC[C@@H]43)[C@@H]1CC[C@@H]2OC1(O)C(=O)c2ccccc2C1=O | -0.175 (inactive)
CC(=O)c1c(O)c(C)c(O)c(Cc2c(O)c3c(c(C(=O)/C=C/c4ccccc4)c2O)OC(C)(C)C=C3)c1O | -1.16 (active)
CCCCCC(O)C1C(=O)OC(C)C(O)/C=C/C=C/C=C/C=C/C=C(\C)C(O)C(O)C(O)CC(O)CC(O)CC(O)CC(O)CC1O (stereo not given) | -0.286 (inactive)
CC(=N\O)/C(C)=N/O.CC(=N\O)/C(C)=N/O.CC(=N\O)/C(C)=N/O.CC(=N\O)/C(C)=N/O.[Cu].[Cu] | 0.204 (inactive)
COc1cc(CCN)c(OC)c(OC)c1 | -0.289 (inactive)
CC[C@](O)(C(=O)O)c1cc2n(c(=O)c1CO)Cc1cc3ccccc3nc1-2 | -0.308 (inactive)
CC1=CC23C(COC(=O)C24CO4)C(C(=O)O)=CC3C1C (stereo not given) | -0.125 (inactive)
c1ccc(CCN2CCCCCC2)nc1 | 0.334 (inactive)
Cc1c2ccncc2c(C)c2c1[nH]c1ccccc12 | -1.19 (active)
COc1cc2c(cc1OC)C13CCN4C=C5CCOC6CC(=O)N2C1C6C5CC43 (stereo not given) | 0.124 (inactive) and 0.181 (inactive)
COC(=O)C1=COC(C)C2CN3CCC4(C(=O)Nc5ccccc54)C3CC12 (stereo not given) | 0.122 (inactive)
Oc1c(Cl)c(Cl)c(Cl)c(Cl)c1Cl | 0.387 (inactive)
CC(Cc1ccc(Cl)cc1Cl)NO (stereo not given) | 0.563 (inactive)
CC1=C2C(=O)[C@H]3[C@@H](CC=C4C[C@@H](O)CC[C@@]43C)[C@@H]2CC[C@]12O[C@@H]1C[C@H](C)CN[C@H]1[C@H]2C | 0.0474 (inactive)
NC(CSC1c2ccccc2-c2ccccc21)C(=O)O (stereo not given) | -0.0184 (inactive)
